These results are taken from PubChem BioAssay (EPA / NIEHS).

Inconclusive results are not listed. Calls of active or inactive are those of the source. How the source made its calls: active means hit-call score of the fitted dose curve at least 0.9, where 1 is the maximum; inconclusive means response in the unintended direction; inactive means score below 0.9.

Sequence of human Caspase 5 (CASP5), CASP5 (gene 838) (P51878 whole entry, looked up): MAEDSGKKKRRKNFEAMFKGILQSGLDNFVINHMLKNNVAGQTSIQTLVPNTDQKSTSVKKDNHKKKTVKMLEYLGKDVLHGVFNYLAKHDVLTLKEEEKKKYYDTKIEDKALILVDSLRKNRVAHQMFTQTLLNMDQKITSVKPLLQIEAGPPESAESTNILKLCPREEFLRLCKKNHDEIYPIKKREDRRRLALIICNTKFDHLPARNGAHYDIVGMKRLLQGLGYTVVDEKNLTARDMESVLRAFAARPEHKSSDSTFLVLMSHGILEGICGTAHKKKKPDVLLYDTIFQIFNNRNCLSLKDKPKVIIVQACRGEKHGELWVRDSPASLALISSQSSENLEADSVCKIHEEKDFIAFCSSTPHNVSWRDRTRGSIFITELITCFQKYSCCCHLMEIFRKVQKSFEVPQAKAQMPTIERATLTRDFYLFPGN
Sequence of human Acid Phosphatase 1 (ACP1), ACP1 (gene 52) (P24666 whole entry, looked up): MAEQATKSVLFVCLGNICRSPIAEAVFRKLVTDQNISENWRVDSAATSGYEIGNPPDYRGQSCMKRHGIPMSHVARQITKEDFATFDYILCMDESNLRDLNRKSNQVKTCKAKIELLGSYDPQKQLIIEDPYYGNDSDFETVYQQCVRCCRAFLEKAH

The first test addresses human Acid Phosphatase 1 (ACP1), ACP1 (gene 52) (UniProt P24666). Nature of the test: NVS_ENZ_hACP1: NovaScreen (NVS) Enzymatic Assay for human Acid Phosphatase 1 (ACP1) (AID 2283136). The gist of the method: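 Cell-free fluorescence read-out of phosphatase activity, substrate and product separated by mobility shift, taken 1.5 h after compound addition; protein produced in Sf9. Single 25 uM duplicate screen, followed by concentration series for actives, scored as signal loss relative to DMSO.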
For `O=C(O)c1cc(N=Nc2ccc(S(=O)(=O)Nc3ccccn3)cc2)ccc1O`, the compound was called inactive.
The same measure, in the same setting: the entry for `Nc1nc2ncc(CNc3ccc(C(=O)N[C@@H](CCC(=O)O)C(=O)O)cc3)nc2c(=O)[nH]1` is “inactive”; for `O=P(OC(CCl)CCl)(OC(CCl)CCl)OC(CCl)CCl` it is “inactive”.
Still for that read-out and setting: the entry for `CC(C)c1cccc(C(C)C)c1N1C(=O)c2ccc(O)cc2C1=O` is “inactive”; for `Cc1ccc(N)cc1O` it is “inactive”.

For the next test, the target named is human Caspase 5 (CASP5), CASP5 (gene 838) (UniProt P51878). Kind of test: NVS_ENZ_hCASP5: NovaScreen (NVS) Enzymatic Assay for human Caspase 5 (CASP5) (AID 2283137). An outline of the steps:
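Loss of fluorescent signal versus DMSO scored for E. coli-derived human CASP5 cleaving a fluorescent substrate, 2 h post-dosing; compounds first tested at 25 uM in duplicate, hits rerun in concentration series with 50 uM top concentration.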
Regarding `CCc1cc(SCc2sc(-c3ccc(C(F)(F)F)cc3)nc2CN2CCN(c3ccc(OC)cc3)CC2)ccc1OCC(=O)O`, the AC50 was 2.35 µM (active).
On the same count and under the same terms, the value for `CCOc1cccc(-n2cc(C(=O)N3CCN(c4cc(C(=O)O)c5ccccc5c4)CC3)nc2-c2ccc(C)cc2)c1` was 18.3 µM (active).
Consider `O=P(OC(CCl)CCl)(OC(CCl)CCl)OC(CCl)CCl`, for which the outcome was inactive.
The same measure, in the same setting: the value for `Nc1ccc(Nc2ccccc2)cc1` was “inactive”.
As to `Oc1ccc2c(c1)-c1ccccc1C2`, the half-maximal activity concentration (AC50) was 36.1 µM (active).
The same measure, in the same setting: the value for `O=C(OC[C@H]1O[C@@H](OC(=O)c2cc(O)c(O)c(OC(=O)c3cc(O)c(O)c(O)c3)c2)[C@H](OC(=O)c2cc(O)c(O)c(OC(=O)c3cc(O)c(O)c(O)c3)c2)[C@@H](OC(=O)c2cc(O)c(O)c(OC(=O)c3cc(O)c(O)c(O)c3)c2)[C@@H]1OC(=O)c1cc(O)c(O)c(OC(=O)c2cc(O)c(O)c(O)c2)c1)c1cc(O)c(O)c(OC(=O)c2cc(O)c(O)c(O)c2)c1` was 0.136 µM (active).

Broadly, the AC50 is the concentration giving half of the maximal activity seen.
